# Assay outcomes from PubChem BioAssay.
# MITF TRPM1 inh – inhibitors of MITF-dependent TRPM1 promoter reporter, primary screen, cell-based, SK-MEL-5, single point, luciferase. 330,000 compounds, 0.83% hits. inhibition, % at 12.5 µM. SK-MEL-5 TRPM1 promoter luciferase, 24 h. AID 488899, 2010;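 active = mean inhibition across replicates of 60% or more, whatever share of single replicates reaches that level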
# CF NFkB inh – inhibitors of PAF-induced NF-kB signaling, primary screen, cell-based, GFP fluorescence, uHTS; KKLEB NF-kB-GFP reporter, GFP fluorescence overnight; inhibition, % at 5 µM; 360,000 compounds, 0.86% hits; AID 588850, 2011;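 active = at least 50% inhibition at 5 µM, scaled per plate between neutral and stimulator controls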;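 also: PAF is a Pseudomonas aeruginosa culture filtrate used as stimulus; plate controls were PAF-stimulated DMSO wells for no effect and unstimulated DMSO wells for full effect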
# KKLEB cytotox – cytotoxicity in KKLEB CF airway cells, primary screen, cytotoxicity control for CF NF-kB inhibitor project, cell-based, uHTS, fluorescence assay plates | KKLEB CF airway cells viability, ATPlite luminescence, overnight; hits give low values; cells stimulated with P. aeruginosa culture filtrate | activity change (cytotoxicity), % at 5 µM | 360,000 compounds, 0.36% hits | AID 602141, 2011;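 active = corrected activity change at or below -50% at 5 µM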
# Peg3 promoter – Peg3 promoter-driven luciferase inhibitors, primary screen, cell-based, HeLa, luciferase luminescence | HeLa PEG-Prom luciferase reporter, overnight | inhibition, % at 20 µM | 360,000 compounds, 1.7% hits;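 active = inhibition of at least 50% at 20 µM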
# LMP1 NFkB inh – EBV LMP1-driven NF-kappaB luciferase reporter inhibitors, primary screen, cell-based, luminescence, single point. AID 504558, 2011. 350,000 compounds, 0.69% hits. LMP1-induced NF-kappaB luciferase reporter cells. inhibition, % at 12.5 µM; in the data active = inhibition above about 41%;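 also: 0% = neutral control wells and 100% = reference inhibitor control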
# HIF-2a inh – HIF-2a reporter inhibitors, primary screen, luminescence, 786-0 RCC cells | 360,000 compounds, 0.72% hits | inhibition, % at 18.8 µM | 786-0 RCC cells HIF-2a reporter, luciferase luminescence, overnight;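 active = inhibition of the luminescence signal of 40% or more relative to plate controls, in a single-dose primary screen at 18.75 µM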
# CF NFkB conf – inhibitors of PAF-induced NF-kB signaling, retest, confirmation, cell-based, GFP fluorescence, single concentration. shares compounds with CF NFkB inh. KKLEB CF airway cells, overnight. inhibition, % at 5 µM. 1,300 compounds, 64% hits; in the data active = inhibition above about 40%;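 also: stimulus PAF is a Pseudomonas aeruginosa filtrate and not platelet activating factor; plate controls were DMSO wells with stimulus for no effect and unstimulated DMSO wells for full effect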
# * hit, by the source's call; · = no result shown. Hits are enriched below; roughly 3% of the tested compounds scored in any of these assays.
SMILES,MITF TRPM1 inh,CF NFkB inh,KKLEB cytotox,Peg3 promoter,LMP1 NFkB inh,HIF-2a inh,CF NFkB conf
COc1ccc(NC(=O)CN(C)C(=O)c2cc(-c3cccs3)nn2-c2ccccc2)cc1,0,2,-3,28,-10,7,·
O=C(NCCN1CCCC(O)C1)c1cc(COc2cccc(C(F)(F)F)c2)on1 (configuration not stated),·,8,2,4,-3,-16,·
COc1cccc(N2CCN(c3c(C#N)c(C(F)(F)F)nn3C)CC2)c1,-17,52*,-4,-4,12,20,61*
CC(=O)Nc1ccc(NC(=O)COC(=O)c2c3c(nc4ccccc24)CCN(Cc2ccccc2)C3)cc1,-4,57*,-7,31,0,-16,72*
C=C(CCC(=O)c1ccccc1)C(=O)c1ccccc1,2,80*,-40,63*,6,-50,-63
CN(C)S(=O)(=O)c1ccc(Cl)c(NC(=O)CSc2nc3c(cc2C#N)C(=O)CC(C)(C)C3)c1,-1,28,-4,-15,-8,17,·
CC1CC2C3CCC4=CC(=O)C=CC4(C)[C@@]3(Cl)C(O)CC2(C)C1(O)C(=O)CO (some centres not stated),-15,66*,13,-5,36,13,16
CC(C)C[C@@H](CN1CCC[C@H]1CN1C(=O)C(=O)NC[C@@H]1Cc1ccccc1)N1C[C@H](Cc2ccccc2)N(CC2CCCCC2)C(=O)C1=O,·,·,·,·,·,-24,·
NC(CCc1ccccc1)c1csc(Nc2ccccn2)n1 (configuration not stated),·,-11,-11,25,·,1,·
Cc1ccc(C(=O)NNC(=O)c2ccc(-n3cncn3)c([N+](=O)[O-])c2)cc1,0,4,11,14,9,4,·
FC(F)(F)c1ccccc1Cc1c(-c2ccco2)nc2ccc(Br)cn12,·,62*,-17,14,·,24,11
O=Nc1c(O)n(Cc2c(Cl)cccc2Cl)c2ccccc12,4,56*,-24,39,15,25,67*
O=C1NC(c2ccc(O)cc2)Nc2ccccc21 (configuration not stated),-8,-1,4,-13,-7,-28,·
O=[N+]([O-])c1ccc(-c2nn(-c3ccccc3)cc2/C=N/n2c(-c3cccs3)n[nH]c2=S)cc1,2,56*,-34,14,1,5,-7
CCOc1ccc(CCN2C(=S)N([C@@H](Cc3ccc(O)cc3)CN3CCC[C@@H]3CN3C(=S)NC[C@@H]3CC(C)C)C[C@@H]2Cc2ccc(O)cc2)cc1,·,55*,-16,101*,·,-48,-15
COC(=O)C1=C(C)NC(=O)NC1c1ccc(N2CCC(c3ccccc3)=N2)cc1 (configuration not stated),-2,-7,6,6,-4,-10,·
CCC(Oc1ccccc1)C(=O)Nc1ncc([N+](=O)[O-])s1 (configuration not stated),12,50*,-3,-1,-2,-77,46*
Cc1nn(-c2ccccc2)c(N2CCCC2)c1/C=N/NC(=O)c1cc(-c2ccccc2)nc2ccccc12,8,55*,-8,55*,11,20,66*
O[C@@H]1CN(Cc2cccs2)[C@@H](c2ccccc2)C[C@H]1n1cc(C2CC2)nn1,·,-23,9,10,4,-17,·
CC1C(=O)N(Cc2cn(CCC3OCCCO3)nn2)CCS(=O)(=O)N1Cc1ccc(-c2cccc(CO)c2)cc1 (configuration not stated),·,-9,-3,2,-2,4,·
COc1cc(/C=C/CNC[C@H]2O[C@@H](n3cc(C)c(=O)[nH]c3=O)C[C@@H]2O)ccc1O,·,-9,4,-10,-3,9,·
N#Cc1c(N)[nH]c(C(=O)c2ccccc2)c1-c1ccc(Cl)cc1,·,·,·,·,·,17,·
CC(C)C[C@H]1COc2cc(N3CCC[C@H]3CO)ccc2S(=O)(=O)N1,·,·,·,·,·,-16,·
Fc1ccc(-n2cc(-c3ccccc3)c3c(N4CCOCC4)ncnc32)cc1,8,86*,-2,54*,-1,17,104*
CC(C)c1ccc(S(=O)(=O)c2nnn3c2nc(N2CCCCC2)c2ccccc23)cc1,-2,13,6,-3,3,9,·
SMILES,MITF TRPM1 inh,CF NFkB inh,KKLEB cytotox,Peg3 promoter,LMP1 NFkB inh,HIF-2a inh,CF NFkB conf
CC(C)c1ccccc1NC(=O)Nc1nnc([C@H]2C[C@H](O)[C@@H](CO)O2)s1,·,9,4,3,·,-1,·
COc1ccc(N(CCCN2C(=O)c3cccc4cccc(c34)C2=O)C(=O)c2ccncc2)cc1,-1,50*,-24,-75,-6,-76,45*
COc1nc(N/N=C/c2ccc(-c3ccccc3[N+](=O)[O-])o2)nc(N2CCOCC2)n1,-8,20,-11,-70,-6,-211,·
CC(C)(C)OC(=O)NCC(=O)Oc1cc2oc(=O)cc(-c3ccccc3)c2cc1Cl,-16,53*,1,6,8,13,90*
Cc1nc([N+](=O)[O-])c(Sc2nc3ccccc3n2C)n1Cc1ccccc1,63*,65*,-34,35,-1,14,56*
C[C@@H]1CN([C@H](C)CO)C(=O)c2cc(NC(=O)Nc3ccc(C(F)(F)F)cc3)ccc2O[C@H]1CN(C)S(=O)(=O)c1ccc(Cl)cc1,20,64*,-6,23,7,0,70*
O=c1cc(C(F)(F)F)[nH]c2c(C(F)(F)F)cccc12,5,57*,-2,24,-2,-3,1
CC(C)C(=O)NC(Nc1cccc2cccnc12)C(Cl)(Cl)Cl (configuration not stated),6,0,1,12,-3,15,·
COc1cccc2ccc(CC(O)(c3ccccc3)c3ccccc3)nc12,·,15,-11,5,-14,25,·
COc1cc(OC)cc(-c2c(Sc3ccccc3)c3cc(-c4ccc(OC)c(F)c4)ccc3n2C)c1,·,·,·,·,·,10,·
Cc1ccc(NC(=O)c2ccccc2NS(=O)(=O)c2ccc(Cl)s2)cc1S(=O)(=O)N1CCOCC1,21,57*,-49,-17,-2,-8,80*
COc1ccc(NC(=O)c2nc(S(=O)(=O)Cc3cccc(C)c3)ncc2Cl)c(OC)c1,43,93*,-38,108*,11,-1,52*
